Data published in PubChem BioAssay AID743287 (Broad Institute, 2014).
Several values for one entry are separate records, joined by “and”; a condition that tells them apart may be missing. Identical values can stand only once. About 2,300 (0.62%) of roughly 370,000 compounds were called active.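 Rule for the calls: active = lowest replicate activation of at least 40%, so every replicate reaches that level; inactive = the rest.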 This excerpt belongs to a sample that is enriched for actives.

test: primary screen for activators of insulin secretion dependent on glucose, INS-1E cells, GLuc reporter luminescence (AID 743287); details: INS-1E GLuc reporter insulin secretion, 2-3 h, at 16.6 µM, active compounds read high;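 note: 0% = median of neutral control wells and 100% = median of IBMX positive control wells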

| Compound | activation |
| --- | --- |
| O=C(CN(CC1CCCO1)C(=O)CNS(=O)(=O)c1ccccc1)NCc1ccccc1 (configuration not stated) | 1.79% (inactive) |
| COC(=O)C[C@H]1C=C[C@H](NC(=O)Nc2ccc(C(F)(F)F)cc2)[C@@H](CO)O1 | 15.4% (inactive) |
| CCOc1ncccc1C(=O)Nc1ccc(S(=O)(=O)Nc2nc(C)cc(C)n2)cc1 | 65.9% (active) |
| CCCNC(=O)N1CC(=O)N2[C@H](CO)[C@@H](c3ccc(-c4ccc(F)cc4)cc3)[C@H]2C1 | -19.7% (inactive) |
| CCC(=O)N(C)C[C@@H]1Oc2ncc(C#Cc3ccccc3)cc2C(=O)N([C@@H](C)CO)C[C@H]1C | -1.97% (inactive) |
| COc1ccc(S(=O)(=O)N(C)C[C@H]2Oc3ccc(NS(=O)(=O)c4ccc(F)cc4)cc3C(=O)N([C@H](C)CO)C[C@H]2C)cc1 | -11.6% (inactive) |
| CCCCc1c(-c2ccc(Cl)cc2)ncn1CCc1ccccc1OC | -9.43% (inactive) |
| CN1C(=O)c2cc(NC(=O)c3ccno3)ccc2OC[C@H]2O[C@@H](CC(=O)NCC(F)(F)F)CC[C@@H]21 | 19.2% (inactive) |
| CC[C@@H]1CC2=C(C(=O)OC(C)(C)O2)[C@@H](CC)O1 | -0.455% (inactive) |
| Cc1cc(C(=O)Nc2cccc3c2O[C@H](CN(C)C(=O)Nc2ccccc2)[C@@H](C)CN([C@H](C)CO)C3=O)n(C)n1 | 26.8% (inactive) |
| CCCCc1nc(NCCN)c(C#N)c2c1CSC(C)(C)C2 | 44.2% (active) |
| CC1(C)OC(=O)C2=C(C[C@@H](C3CC3)O[C@H]2CCc2cccc(Cl)c2)O1 | -7.22% (inactive) |
| COc1ccc(-c2ccccc2C2Cc3nnccc3CN2C(=O)Nc2ccccc2)cc1 (configuration not stated) | 60.4% (active) |
| O=C(CN1CCCCCC1)Nc1ccc(Br)cc1[N+](=O)[O-] | 7% (inactive) |
| NC(c1csc(NC(=O)Nc2cccc(C(F)(F)F)c2)n1)C1CCCCC1 (configuration not stated) | 48.3% (active) |
| CCSc1ccccc1C(=O)Nc1ccc2c(c1)OCO2 | -1.24% (inactive) |
| CN(CCc1cnn(C)c1)Cc1cn(C)nc1-c1ccccc1F | -1.92% (inactive) |
| COc1cccc(-c2ccc3n(c2=O)C[C@@H]2[C@@H](CO)[C@H](C(=O)NC4CCC4)[C@H]3N2C)c1 | 7.74% (inactive) |
| COc1ccc(S(=O)(=O)N2CCOCC2)cc1NC(=O)CSc1ncnc2ccccc12 | 14.3% (inactive) |
| COc1ccc(S(=O)(=O)N(C)CC(=O)Nc2ccc3c(c2)OCCO3)cc1OC | 79.4% (active) |
| COC(=O)C1=C(C)N(C)C(=S)NC1c1cc(OC)ccc1OC (configuration not stated) | -51% (inactive) |
| CC1CC(=S)Nc2ccccc2N1Cc1ccccc1 (configuration not stated) | -14.5% (inactive) |
| Cc1ccc(S(=O)(=O)CCC(=O)OCc2ccccc2)cc1 | -1.88% (inactive) |
| CCCNC(=O)N1CCC2(CC1)CN(C(=O)c1cccnc1)[C@@H](CO)c1[nH]c3cc(OC)ccc3c12 | 20.9% (inactive) |
| NC[C@H](Cc1ccccc1)NCCc1cc(C(F)(F)F)cc(C(F)(F)F)c1 | 143% (active) |
| CCCc1cc(=O)oc2c(C)c(OCC(=O)NCc3ccccn3)ccc12 | 11.9% (inactive) |

| Compound | activation |
| --- | --- |
| CC(C)c1ccc(NS(=O)(=O)c2cn(C)c(=O)n(C)c2=O)cc1 | 18.1% (inactive) |
| CCC(=O)Nc1ccc2c(c1)C(=O)N(C)C[C@H](OC)[C@@H](C)CN(Cc1nccs1)[C@H](C)CO2 | 5.56% (inactive) |
| CCOc1ccc(CCNC(=O)COC(=O)C2CCN(S(=O)(=O)c3ccccc3)CC2)cc1OCC | 22% (inactive) |
| C[C@@H]1CN([C@H](C)CO)C(=O)c2cccc(NC(=O)CCCCCC(=O)Nc3ccccc3N)c2O[C@H]1CN(C)CC1CCCCC1 | -3.22% (inactive) |
| Cc1ccc(OCCC(=O)OCC(=O)N2c3ccccc3NC(=O)C2(C)C)cc1 | -29.1% (inactive) |
| O=C(CN1CCC(NC(=O)C2CC2)CC1)Nc1ccccc1[N+](=O)[O-] | 96.7% (active) |
| COc1ccc2c3c([nH]c2c1)[C@H](CO)N(C(=O)Nc1ccc(F)cc1)CC31CCN(C(=O)Nc2c(C)noc2C)CC1 | -8.35% (inactive) |
| COc1cccc2cc(-c3cc(=O)oc4cc(C)c(O)cc34)oc12 | 78.5% (active) |
| COc1ccc(-c2c(NC(=O)c3ccco3)oc3ccc(Cl)cc3c2=O)cc1 | 106% (active) |
| Cc1cc(NC(=O)COc2ccccc2C#N)no1 | 10.8% (inactive) |
| O=C1NCCOCc2cn(nn2)CC[C@@H]1Cc1ccccc1 | 9.64% (inactive) |
| Cc1ccc(NC(=O)C2CCN(S(=O)(=O)c3ccc4c(c3)NC(=O)CO4)CC2)cc1C | -23% (inactive) |
| COc1cccc(C#Cc2ccc3c(c2)[C@H]2[C@H](CCN2C(=O)CC2CC2)[C@H](CO)N3)c1 | 0.458% (inactive) |
| Cc1onc(-c2c(F)cccc2Cl)c1C(=O)Nc1cccc(S(=O)(=O)N2CCCCC2)c1 | -9.79% (inactive) |
| O=C(NNC(=O)c1cccc(S(=O)(=O)Nc2ccc(Cl)cc2)c1)c1ccc(=O)[nH]c1 | 0.241% (inactive) |
| O=C(O)CCCN1C(=O)C2C3c4ccccc4C(c4ccccc43)[C@@H]2C1=O (some centres not stated) | 45.1% (active) |
| COc1ccccc1CNC(=O)CCCn1c(=O)c2ccccc2n(CC(=O)NC2CCCC2)c1=O | -9.86% (inactive) |
| CCCSc1nc2[nH]ncc2c(=O)[nH]1 | 53.9% (active) |
| CCOc1ccc(CCNC(=O)COC(=O)c2c(OC)cccc2OC)cc1OCC | 19.6% (inactive) |
| Cc1cc(Br)ccc1NC(=S)NC1CCCC1 | 46.8% (active) |
| CCC(=O)N1CCC2(CC1)CN(Cc1cccc(OC)c1)[C@@H](CO)c1[nH]c3cc(OC)ccc3c12 | 5.34% (inactive) |
| Cc1cccc(-c2ccc(C3[C@H]4CNC[C@@H]3N4S(=O)(=O)c3ccccc3F)cc2)c1 (some centres not stated) | -12.2% (inactive) and 1.38% (inactive) |
| COc1ccc(OC)c(NC(=O)c2cnn(-c3ccccc3Cl)c2NC(=O)c2ccco2)c1 | -0.082% (inactive) |
| CN(CC(=O)Nc1ccc(C(N)=O)cc1)S(=O)(=O)c1ccc2c(c1)OCCO2 | -7.44% (inactive) |
| O=C(CNC(=O)c1cc(S(=O)(=O)N2CCOCC2)ccc1N1CCCC1)Nc1ccc(F)c(F)c1 | -28.2% (inactive) |
| CC(C)NC(=O)N(C)C[C@@H]1Oc2ncc(C3=CCCCC3)cc2C(=O)N([C@H](C)CO)C[C@@H]1C | -12.5% (inactive) |

| Compound | activation |
| --- | --- |
| CCOC(=O)c1sc2nc(C)nc(SCC(N)=O)c2c1C | 13.1% (inactive) |
| O=C(COc1cccc2c1CCNC2=O)NC1CCCCC1 | 44.9% (active) |
| C=CCN=C1NC(c2cccc(C(F)(F)F)c2)C(C(=O)OC)=C(C)N1C (configuration not stated) | -3.97% (inactive) |
| Cc1cc(NC(C)C)n2c(nc3ccccc32)c1C#N | 4.84% (inactive) |
| COc1ccc(-c2nn3c(-c4ccccc4)nnc3s2)cc1OC | 140% (active) |
| O=C(Nc1cc(F)ccc1F)N1CC(=O)N2[C@H](CO)[C@@H](c3ccc(-c4cccnc4)cc3)[C@@H]2C1 | 13.1% (inactive) |
| Cc1ccccc1NC(=O)COc1cccc2c1CCNC2=O | 23.1% (inactive) |
| O=C(COc1ccccc1O)NC1CCCC1 | 11.6% (inactive) |
| O=C(NCCS(=O)(=O)NCc1ccc(Cl)cc1)c1ccccc1 | 18.7% (inactive) |
| COC(=O)C1=C(C)N(Cc2cccc(C(F)(F)F)c2)C(=NCc2cccc(C(F)(F)F)c2)NC1c1ccccc1C(F)(F)F (configuration not stated) | 23.9% (inactive) |
| O=C(O)CCCCCCCCCC[n+]1ccccc1 | 91.6% (active) |
| C[C@H](CO)N1C[C@H](C)[C@@H](CN(C)CC2CC2)OCCCC[C@H](C)Oc2ccc(NC(=O)Cc3ccccc3)cc2C1=O | 7.71% (inactive) |
| CCOC(=O)c1cc(-c2ccc(Cl)s2)nc2c1c(C)nn2C | 60% (active) |
| O=C(C[C@H]1CC[C@H]2[C@@H](COC[C@@H](O)CN2S(=O)(=O)c2ccc(Cl)cc2)O1)NCCN1CCCCC1 | 17.3% (inactive) |
| C[C@@H]1CN(C)C(=O)c2cc([N+](=O)[O-])ccc2O[C@@H]1CN(C)C(=O)OC(C)(C)C | 16% (inactive) |
| CCC(=O)N1[C@@H](CO)[C@@H](c2ccc(C3=CCCC3)cc2)C12CN(C(=O)COC)C2 | 3.86% (inactive) |
| CC=Cc1ccc2n(c1=O)C[C@H]1[C@H](CO)[C@@H](C(=O)NC3CCCC3)[C@@H]2N1C(=O)c1cnccn1 (mixture of isomers) | 3.54% (inactive) |
| COc1ccc(S(=O)(=O)Nc2cccc3c2O[C@@H](CN(C)C(=O)Nc2cccc4ccccc24)[C@H](C)CN([C@@H](C)CO)C3=O)cc1 | -8.86% (inactive) |
| C[C@@H]1CN([C@@H](C)CO)C(=O)c2cccc(NC(=O)Nc3cccc4ccccc34)c2O[C@@H]1CN(C)CC1CC1 | 21.1% (inactive) |
| CC(C)CC#Cc1ccc([C@@H]2[C@@H](CO)N3C(=O)CN(C(=O)c4cnccn4)C[C@@H]23)cc1 | 25.5% (inactive) |
| COc1ccccc1C(=O)NC(=O)COC(=O)C1CC1 | -1.88% (inactive) |
| C[C@H]1CN(C)C(=O)c2cccc(N(C)C)c2O[C@@H]1CN(C)C | -6.84% (inactive) |
| COc1ccc(CCNC(=O)CSc2nnc3ccc(-c4ccncc4)nn23)cc1 | 4.35% (inactive) |
| CCC(=O)N1C[C@@H](C)[C@H](OC)CN(C)C(=O)c2ccc(NC(=O)C3CCOCC3)cc2OC[C@@H]1C | 8.65% (inactive) |
| CC(C)C#Cc1ccc2c(c1)O[C@@H](CN(C)C(=O)C1CCC1)[C@@H](C)CN([C@@H](C)CO)S2(=O)=O | -2.35% (inactive) |
